This is an account of results in PubChem BioAssay (NCI).

Experiment in all cases: NCI-60 one-dose screen, 48 h (100 = growth as untreated, 0 = no growth, -100 = all killed)
The test system of one test is SR leukemia. To be noted: 10 µM unless noted.
For another test, the system named is RPMI-8226 leukemia. To be noted: 10 µM unless noted.
For another test, the system named is OVCAR-5 ovarian. The settings on record: 10 µM unless noted.
The test system of a further test is OVCAR-4 ovarian. To be noted: 10 µM.
For another test, the system named is SK-OV-3 ovarian. The settings on record: 10 µM unless noted.
The next test has as its system IGROV1 ovarian. To be noted: 10 µM unless noted.
Another test has as its system HS 578T breast. To be noted: 10 µM unless noted.
In the next test the test system is NCI/ADR-RES ovarian. To be noted: 10 µM unless noted.
Another test concerns T-47D breast. To be noted: 10 µM unless noted.
The next test has as its system BT-549 breast. The settings on record: 10 µM unless noted.
The test system of a further test is MDA-MB-435 melanoma. To be noted: 10 µM unless noted.
The test system of the next test is SW-620 colon. To be noted: 10 µM unless noted.
The next test has as its system HCT-116 colon. To be noted: 10 µM unless noted.
The subject of a further test is HCC-2998 colon. The settings on record: 10 µM unless noted.
The next test concerns KM12 colon. To be noted: 10 µM unless noted.
The test system of the next test is OVCAR-3 ovarian. To be noted: 10 µM unless noted.
The next test relates to MCF7 breast. The settings on record: 10 µM unless noted.
A further test relates to OVCAR-8 ovarian. To be noted: 10 µM unless noted.

The panel holds about 83,000 compounds, 20% with a hit somewhere; the sample as a whole holds those more often.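 The endpoint reported here, percent growth, reads 100 for growth as untreated, 0 for no net growth and -100 for all cells dead.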 Values without a mark were called inactive. Calls of active or inactive are those of the source. The calls were made as follows: active = growth percent below 10; inactive = the rest.

On to `CCCCCCCCCCCCNC(=S)N/N=C/c1ccccc1O`, for which the growth in the test with SR leukemia is 44%; in the test on RPMI-8226 leukemia, 55.4%; in the test on OVCAR-5 ovarian it was 99.1%; in the test with OVCAR-4 ovarian, 65.2%; in the test with SK-OV-3 ovarian it was 102%; with IGROV1 ovarian, 65.1%. Also, the growth in the test with HS 578T breast is 91.7%; in the test on NCI/ADR-RES ovarian, 77.1%; in the test with T-47D breast, 42.2%; in the test on BT-549 breast it was 108%; in the test on MDA-MB-435 melanoma it was 80.5%; with SW-620 colon it was 91.8%. Besides, the results for the growth with HCT-116 colon, in the test on HCC-2998 colon and with KM12 colon were 62.2%, 78.2% and 68.8%, respectively.
Take `CC(C)=CC/C=C(/C)[C@H]1CC[C@]2(C)[C@@H]1CC[C@@H]1[C@@]3(C)CCC(=O)NC(C)(C)[C@@H]3CC[C@]12C`: the growth in the test with SR leukemia was 12.3% [100 µM]; in the test on RPMI-8226 leukemia, -31.4% [100 µM] (active); with OVCAR-5 ovarian, 9.08% [100 µM] (active); in the test on SK-OV-3 ovarian, 38.6% [100 µM]; in the test with OVCAR-3 ovarian, -63.9% [100 µM] (active); in the test with HS 578T breast, -17.7% [100 µM] (active). The growth is 13% [100 µM] in the test with NCI/ADR-RES ovarian; -3.77% [100 µM] (active) in the test with T-47D breast; -0.884% [100 µM] (active) in the test with BT-549 breast; -4.47% [100 µM] (active) in the test with MDA-MB-435 melanoma; -58.8% [100 µM] (active) with SW-620 colon; 8.52% [100 µM] (active) in the test with MCF7 breast. For the same molecule, the growth with HCT-116 colon was -37.4% [100 µM] (active); in the test on HCC-2998 colon, 5.26% [100 µM] (active); in the test on KM12 colon, -56% [100 µM] (active).
Consider `CCCCCCNC(=O)Nc1ncnc2c1ncn2-c1ccccc1`, for which the growth was 99.5% in the test with SR leukemia; 91.4% in the test with RPMI-8226 leukemia; 88.9% in the test with OVCAR-5 ovarian; 85.3% in the test on OVCAR-4 ovarian; 87.5% in the test on SK-OV-3 ovarian; 111% in the test on OVCAR-3 ovarian. For the same molecule, the growth is 97.6% in the test with HS 578T breast; 91.1% in the test on NCI/ADR-RES ovarian; 66.6% in the test on T-47D breast; 102% with MDA-MB-435 melanoma; 95.9% with SW-620 colon; 89.4% with MCF7 breast. Also, the values for the growth in the test on HCT-116 colon, with HCC-2998 colon and with KM12 colon were 90.2%, 118% and 108%, respectively.
In the case of `Cc1nn(-c2ccccc2)c(N2CCOCC2)c1-c1nc2ccc([N+](=O)[O-])cc2[nH]1`, the growth in the test with SR leukemia was 87.2%; with RPMI-8226 leukemia, 97.6%; in the test with OVCAR-5 ovarian it was 108%; with OVCAR-4 ovarian, 98.9%; with SK-OV-3 ovarian it was 135%; in the test on IGROV1 ovarian, 111%. The growth in the test on OVCAR-3 ovarian was 110%; with NCI/ADR-RES ovarian, 105%; with T-47D breast, 95.8%; in the test with BT-549 breast it was 96.8%; with MDA-MB-435 melanoma, 96.1%; in the test on SW-620 colon, 116%. Moreover, the growth was 133% with HCC-2998 colon and 103% with KM12 colon.
For `O=C1/C(=C\c2cn(CC(O)CN3CCCCC3)c3ccccc23)c2ccccc2N1c1c(Cl)cccc1Cl` (stereo unspecified), the growth in the test on SR leukemia is -13% (active); in the test with RPMI-8226 leukemia, -25.7% (active); in the test with OVCAR-5 ovarian, -92.7% (active); in the test with OVCAR-4 ovarian, -68.6% (active); in the test on SK-OV-3 ovarian it was -99.7% (active); in the test with IGROV1 ovarian, -70.2% (active). For the same molecule, the growth was -99.6% (active) with OVCAR-3 ovarian; -55.3% (active) in the test with HS 578T breast; -86.1% (active) in the test on BT-549 breast; -93.3% (active) in the test on MDA-MB-435 melanoma; -91.8% (active) in the test with SW-620 colon; -77.5% (active) in the test on MCF7 breast. The figures for the growth with HCT-116 colon, in the test with HCC-2998 colon and in the test on KM12 colon were -78.6% (active), -82.4% (active) and -95.3% (active), respectively.
As to `COC(=O)[C@]12CCC(C)(C)C[C@H]1C1=CC[C@@H]3[C@@]4(C)C/C(=C/c5cccnc5)C(=O)C(C)(C)[C@@H]4CC[C@@]3(C)[C@]1(C)CC2`, the growth in the test on SR leukemia is 47.7% [100 µM]; with RPMI-8226 leukemia it was -38.4% [100 µM] (active); in the test on OVCAR-5 ovarian, -19.5% [100 µM] (active); in the test on SK-OV-3 ovarian, 7.52% [100 µM] (active); with IGROV1 ovarian it was -34.2% [100 µM] (active); in the test with OVCAR-3 ovarian, -1.73% [100 µM] (active). For the same molecule, the growth was -18.5% [100 µM] (active) with HS 578T breast; -40.5% [100 µM] (active) with NCI/ADR-RES ovarian; -12% [100 µM] (active) in the test with T-47D breast; -51.1% [100 µM] (active) in the test on MDA-MB-435 melanoma; -43.4% [100 µM] (active) in the test with SW-620 colon; -65.1% [100 µM] (active) with MCF7 breast. Besides, the growth is -29.4% [100 µM] (active) in the test on HCT-116 colon, -72.8% [100 µM] (active) with HCC-2998 colon and -48.6% [100 µM] (active) with KM12 colon.
In the case of `O=C(O)CC1CCCCC1c1ccccc1` (stereo unspecified), the growth was 98.5% in the test on SR leukemia; 104% in the test with RPMI-8226 leukemia; 102% with OVCAR-5 ovarian; 109% in the test on OVCAR-4 ovarian; 104% in the test with SK-OV-3 ovarian; 108% in the test with IGROV1 ovarian. For the same molecule, the growth in the test with OVCAR-3 ovarian was 118%; with HS 578T breast it was 83%; in the test on NCI/ADR-RES ovarian, 114%; with T-47D breast it was 104%; in the test on BT-549 breast it was 96%; in the test with MDA-MB-435 melanoma it was 115%. Moreover, the growth in the test with SW-620 colon was 111%; with HCT-116 colon it was 98.4%; with HCC-2998 colon it was 106%; with KM12 colon, 110%.
`O=C(N=c1n(-c2ccccc2)nc2n1CCN2C1=NCCN1)c1ccc(Cl)cc1`: the growth is 43.6% with SR leukemia; 91.9% in the test with RPMI-8226 leukemia; 95.9% in the test with OVCAR-5 ovarian; 90.2% with SK-OV-3 ovarian; 58% in the test on IGROV1 ovarian; 91.7% in the test with OVCAR-3 ovarian. Further, the growth in the test on HS 578T breast is 93.1%; in the test with T-47D breast, 83.9%; in the test on BT-549 breast it was 101%; in the test on MDA-MB-435 melanoma it was 42.1%; in the test on SW-620 colon, 79.5%; with MCF7 breast it was 86.4%. In addition, the growth with HCT-116 colon is 103%; in the test with HCC-2998 colon, 73%; in the test with KM12 colon, 99.3%.
For `NC(=O)CC1C=CCC1` (stereo unspecified), the growth with SR leukemia was 106%; in the test with RPMI-8226 leukemia it was 96.5%; in the test on OVCAR-8 ovarian it was 84.7%; in the test on SK-OV-3 ovarian, 105%; with IGROV1 ovarian, 107%; with OVCAR-3 ovarian, 111%. The growth was 110% in the test with HS 578T breast; 109% in the test with NCI/ADR-RES ovarian; 106% in the test with T-47D breast; 90.1% in the test with BT-549 breast; 102% in the test on MDA-MB-435 melanoma; 97.3% in the test with SW-620 colon. Besides, the growth in the test on MCF7 breast was 92.1%; in the test with HCT-116 colon, 105%; in the test on HCC-2998 colon, 101%; with KM12 colon, 102%.
